Compound activity as filed in PubChem BioAssay.
FLuc inh: inhibitors of firefly luciferase; P08659; purified firefly luciferase, luminescence, 8 min; Potency, µM (highest dose often 57.1 µM), without a hit: top-dose activity change, negative = inhibition, most hits filed as inhibitors; 2.2% of 72,000 active; active = well fitted inhibition curve with a large enough effect; inconclusive = small, poorly fitted or top-dose-only effect; note: nearly all actives have a fitted effect of over 40% in size
Target sequence (P08659 whole entry, looked up): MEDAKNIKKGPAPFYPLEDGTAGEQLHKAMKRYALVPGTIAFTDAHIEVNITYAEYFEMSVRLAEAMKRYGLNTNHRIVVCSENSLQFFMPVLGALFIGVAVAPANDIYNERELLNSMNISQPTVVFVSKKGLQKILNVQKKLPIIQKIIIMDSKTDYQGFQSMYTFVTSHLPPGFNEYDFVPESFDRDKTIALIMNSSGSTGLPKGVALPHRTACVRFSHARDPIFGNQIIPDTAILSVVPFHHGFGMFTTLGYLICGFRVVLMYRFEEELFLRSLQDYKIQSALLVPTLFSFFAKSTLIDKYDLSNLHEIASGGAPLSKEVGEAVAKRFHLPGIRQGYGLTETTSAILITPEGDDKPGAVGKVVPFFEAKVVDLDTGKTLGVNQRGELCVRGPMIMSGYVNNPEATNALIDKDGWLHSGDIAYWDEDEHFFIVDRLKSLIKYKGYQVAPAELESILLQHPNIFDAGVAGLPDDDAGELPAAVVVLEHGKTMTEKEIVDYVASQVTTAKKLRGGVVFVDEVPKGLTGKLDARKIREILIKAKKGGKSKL
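Here, luciferase activity is measured as luminescence following an 8 min room-temperature reaction at 10 uM ATP, pH 7.2. Every library sample is titrated.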
Bst PK mod: modulators of Bacillus stearothermophilus pyruvate kinase; purified pyruvate kinase, luminescence ATP production; ribose 5-phosphate activator present at AC10; Potency, µM; 1.2% of 51,000 active; in the data active = potency below about 11 µM; inconclusive = mostly about 12 µM to 25 µM;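 the screen sought inhibitors and activators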;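 note: scaled between full activation by ribose 5 phosphate and full inhibition by luteolin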
* marks the source's active call; other numbers are inactive results; ! = not confirmed by another sample; [ ] = dose if it differs, or a comment. Hits are enriched below; roughly 2.5% of the tested compounds scored in any of these assays. Unless noted, % is set by controls: 0 for no effect and ±100 for the full control effect; potency is the fitted concentration of half-maximal effect.

How did COc1ccc(C2NC(=O)NC3=C2CCc2ccccc23)cc1 (stereo not given) do in these assays?
FLuc inh: 4%

How did CC1(C)[C@@H]2CC[C@]1(CC(=O)O)[C@H](Cl)C2 do in these assays?
FLuc inh: 2%[11.4 µM]

What do the screens show for `O=c1ccn([C@H]2O[C@H](CO)[C@@H](O)[C@@H]2O)c(=O)[nH]1`?
FLuc inh: 1%[11.4 µM]

What do the screens show for `O=C(C1CCCN1S(=O)(=O)c1cccc2cccnc12)N1CCc2ccccc21` (stereo not given)?
FLuc inh: 1%

Results for CCc1nn2cc(-c3ccccc3)nc2s1 ?
FLuc inh: 1.6µM*; Bst PK mod: 2.4*

How did O[C@H](CN1CCN(c2cccc(Cl)c2)CC1)C(c1ccccc1)c1ccccc1 do in these assays?
FLuc inh: -1%

Results for CC(C)(C)c1csc(NC(=O)c2ccc(Cl)s2)n1 ?
FLuc inh: 16µM*; Bst PK mod: inactive

What do the screens show for `CCNc1ncc2nc(-c3ccccc3)c(=O)n(C)c2n1`?
FLuc inh: 0%[11.4 µM]

How did COc1ccc(-c2coc3cc(O[C@@H]4O[C@@H](CO)[C@@H](O)[C@@H](O)[C@H]4O)cc(O)c3c2=O)cc1 do in these assays?
FLuc inh: -1%[11.4 µM]

What do the screens show for `CC(C)(C)Cc1nc(-c2ccccn2)no1`?
FLuc inh: -3%; Bst PK mod: >57

What do the screens show for `Cc1ccc2[nH]c3c(c2c1)CCc1cn[nH]c1-3`?
FLuc inh: -6%; Bst PK mod: 8.7*

What do the screens show for `CCOc1ccc2nc(-c3ccc(OC)c(OC)c3)cc(C(=O)O)c2c1`?
FLuc inh: -3%

What do the screens show for `COc1ccc(C(C(O)C(=O)c2c[nH]c3ccccc23)N2CCN(c3ccc(OC)cc3)CC2)cc1` (stereo not given)?
FLuc inh: 1%; Bst PK mod: >57

How did Brc1ccccc1-c1nc(-c2ccccc2)no1 do in these assays?
FLuc inh: 3.2µM*

How did CS(=O)(=O)N1CCN(C(=O)c2cc(-c3cccs3)nc3ccccc23)CC1 do in these assays?
FLuc inh: -26%

What do the screens show for `CCCCOc1ccc(C(=O)O)cc1`?
FLuc inh: 2%; Bst PK mod: >57

Results for Brc1ccc2nc(CSc3ncn[nH]3)cn2c1 ?
FLuc inh: 25µM*; Bst PK mod: >57

How did CCOC(=O)CC(=O)Nc1ccccc1C(=O)O do in these assays?
FLuc inh: 2%

What do the screens show for `C/C(=N/Nc1ccc2ccccc2n1)c1ccccc1O`?
FLuc inh: 1.3µM*

How did C/C(=N/Nc1nc(C)cc(=O)[nH]1)C(=O)O do in these assays?
FLuc inh: 0%[11.4 µM]

What do the screens show for `CN(C)c1ccc(-c2nc(Nc3ccncc3)c3ccccc3n2)cc1`?
FLuc inh: 0.4µM*

How did Cc1cc(NCCOCCO)n2ncc(-c3ccc(Cl)cc3)c2n1 do in these assays?
FLuc inh: 6.3µM*; Bst PK mod: 6.7*

How did Cc1nn(-c2nc3ccccc3s2)c(N)c1-c1ccccc1 do in these assays?
FLuc inh: 4µM*; Bst PK mod: 1.6*

What do the screens show for `CN(C)c1ccc(N/C=C/C(=O)c2ccc(F)cc2)cc1`?
FLuc inh: 0.63µM*; Bst PK mod: inconclusive

How did CCCCN1c2ccccc2N(CCCO)c2cc(C)nnc21 do in these assays?
FLuc inh: 16µM*

What do the screens show for `NCCOC[C@H](N)C(=O)O`?
FLuc inh: 0%[11.4 µM]

How did CC(C)[C@]1(Cl)CC[C@@H]2[C@]3(C)CCC[C@@](C)(C(=O)O)[C@H]3C[C@H](Cl)[C@@]2(Cl)[C@H]1Cl do in these assays?
FLuc inh: 3%[11.4 µM]

Results for C/C(=N\O)c1cccc[n+]1Cc1ccccc1 ?
FLuc inh: 4%[11.4 µM]

What do the screens show for `CCC(=O)Nc1ccc(NC(=O)c2cc3ccccc3o2)cc1`?
FLuc inh: -21%

How did CN(C)C[C@H]1CCC2=C(C1=O)C(c1ccc(Cl)c(Cl)c1)C1=C(CC[C@H](CN(C)C)C1=O)O2 do in these assays?
FLuc inh: 1%[11.4 µM]

What do the screens show for `COc1ccc2nccc(SCC(=O)O)c2c1`?
FLuc inh: 0%[11.4 µM]

How did O=C(O)C12CC3(C(=O)O)CC(C(=O)O)(CC(C(=O)O)(C1)C3=O)C2=O do in these assays?
FLuc inh: 0%[11.4 µM]

What do the screens show for `CN1CCc2c(sc(/N=C/c3cccs3)c2C(N)=O)C1`?
FLuc inh: -25%; Bst PK mod: inactive

Results for Cc1ccc2nc(-c3ccc(NC(=O)c4ccc(N)cc4)c(S(=O)(=O)O)c3)sc2c1 ?
FLuc inh: -29%[11.4 µM]

What do the screens show for `Cc1ccc2[nH]c3c(c2c1)CCC3=O`?
FLuc inh: -2%; Bst PK mod: >57

What do the screens show for `Cn1c(CCN2CCOCC2)nc2cc(NC(=O)COc3ccc(Cl)cc3)ccc21`?
FLuc inh: 4%; Bst PK mod: >57

Results for C[C@@H]1C(=O)N(C)C(=O)c2nc[nH]c21 ?
FLuc inh: -2%

Results for O=C(O)/C=C\C(=O)Nc1ccccn1 ?
FLuc inh: 1%[11.4 µM]

What do the screens show for `COc1ccc(-n2nc3ccccc3n2)cc1`?
FLuc inh: -11%

How did COc1ccccc1-c1noc(-c2ccco2)n1 do in these assays?
FLuc inh: 20µM*

Results for CCOc1ccc(C(=O)Nc2cc(C)on2)cc1OCC ?
FLuc inh: 0%; Bst PK mod: inactive

What do the screens show for `CCOc1ccc(NC(=O)c2nnn(CC(=O)Nc3ccccc3OC)c2N)cc1`?
FLuc inh: 5µM*

Results for COc1ccc(/C=C\C(=O)Nc2ccccc2C(=O)O)cc1OC ?
FLuc inh: 32µM*!

Results for COc1ccc(NC(=O)C2CCN(S(=O)(=O)c3cccc4cccnc34)CC2)cc1OC ?
FLuc inh: 3%

What do the screens show for `O=c1cc(-c2cccc(O)c2O)oc2ccccc12`?
FLuc inh: 0%[11.4 µM]

How did O=C(O)c1ccccc1NCn1c(=S)sc2ccccc21 do in these assays?
FLuc inh: 5%[11.4 µM]

What do the screens show for `Cn1nnc(NC(=O)c2ccc(C(C)(C)C)cc2)n1`?
FLuc inh: 10µM*; Bst PK mod: inconclusive

How did CCOc1ccc(CCNC(=O)C2CCCN(c3nn4c(=O)cc(C)nc4s3)C2)cc1 (stereo not given) do in these assays?
FLuc inh: 0%; Bst PK mod: >57

What do the screens show for `O=C(CN1C(=O)COc2ccc(Cl)cc21)Nc1ccc2c(c1)OCCO2`?
FLuc inh: -2%; Bst PK mod: 3.6*

What do the screens show for `COC(=O)/C=c1/sc2nc3ccccc3n2c1=O`?
FLuc inh: -5%

What do the screens show for `C=CCNc1ncnc2c1cnn2-c1ccc(Cl)cc1`?
FLuc inh: 2.5µM*

What do the screens show for `N=C(N)S/C=C\C(=O)O`?
FLuc inh: -4%

How did Clc1cccc(Cl)c1COc1ccccn1 do in these assays?
FLuc inh: -2%; Bst PK mod: 9.8*

Results for O=C(O)C(=Cc1ccc(-c2ccccc2)cc1)C(=O)O ?
FLuc inh: 1%[11.4 µM]

Results for C#C[C@@]1(O)CC[C@H]2[C@H]3CCC4=Cc5oncc5C[C@]4(C)[C@@H]3CC[C@@]21C ?
FLuc inh: -1%

Results for O=C(COc1ccccc1O)Nc1ccccc1Cl ?
FLuc inh: -21%

What do the screens show for `CCn1c(C)csc1=NC(=O)c1ccccc1`?
FLuc inh: -20%; Bst PK mod: >57

How did O=S(=O)(/N=C(/Nc1cc(N2CCOCC2)ncn1)c1ccccc1)c1ccccc1 do in these assays?
FLuc inh: 3.2µM*
